This note sets out measurements from PubChem BioAssay (NCATS).

Inconclusive results are not listed. A call without a number means that no potency is given here. Values without a mark were called inactive. Calls of active or inactive are those of the source. Calls come from the whole dose curve; as a rule, active = well fitted cell-killing curve with a large enough effect; inconclusive = small, poorly fitted or top-dose-only effect, or effect the other way; inactive = flat fitted curve, though single readings scatter.

The test system of the test is OV90. Put plainly: Primary qHTS to identify gynecologic anti-cancer compounds using libraries of approved drugs and bioactive compounds (AID 1345084). Note: nearly all actives have a fitted effect of over 55% in size. The following applies: Gynecologic cancer cell panel viability, ATPlite luminescence, 48 h; series mostly up to 57.5 µM. Put shortly: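 Cytotoxicity screen measuring ATP content by luciferase luminescence. Each compound is applied at five concentrations for 48 h at 37 C with 5% CO2.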
(qHTS replaces the single test concentration by a dilution series.)
Regarding `O=C(CC1CC(c2ccc(F)cc2F)=NO1)N1CCOCC1` (configuration not stated), the Potency entry was “inactive”.

As for `COC(=O)C1=CO[C@@H](O[C@@H]2O[C@H](CO)[C@@H](O)[C@H](O)[C@H]2O)[C@@H]2[C@@H](C(=O)O)CC[C@H]12`, the Potency result is “inactive”.

Take `C[C@@H]1O[C@@H](OC2C(CO)OC(OCC3OC(OC(=O)[C@]45CCC(C)(C)CC4C4=CCC6[C@@]7(C)CC[C@@H](O)[C@](C)(C(=O)O)C7CC[C@@]6(C)[C@]4(C)CC5)C(O)C(O)C3O)C(O)C2O)[C@H](O)[C@H](O)[C@H]1O` (some centres not stated): the activity change, negative = cytotoxicity is 8.36% [at 11.6 µM].

Turning to `OC[C@H]1O[C@@H](OC[C@H]2O[C@@H](OCc3ccccc3)[C@H](O)[C@@H](O)[C@@H]2O)[C@H](O)[C@@H](O)[C@@H]1O`, the Potency result is “inactive”.

Take `COC1OC(O)C2(CCC3(O2)C(C)CC2OC(=O)C4(C)CCCC3(C)C24)C1O` (configuration not stated): the Potency result is “inactive”.

`C=C1C(OC(C)=O)C(=O)C2C(C)(C)C(O)CCC2(C)C1CC(OC(C)=O)/C(C)=C/COC(C)=O` (configuration not stated): the Potency result is “inactive”.

On to `C/C(=C\CO)CC/C=C(\C)C(=O)O[C@@H]1O[C@H](CO)[C@@H](O)[C@H](O)[C@H]1O`, for which the Potency entry is “inactive”.

As to `CC(=O)c1c(C)cccc1O[C@@H]1O[C@H](CO)[C@@H](O)[C@H](O)[C@H]1O`, the Potency result is “inactive”.

As to `CC(=O)O[C@@H]1C=C2[C@H](CC[C@@]3(C)[C@@]2(O)CC[C@H]2Cc4c([nH]c5ccccc45)[C@@]23C)O[C@@H]1C(C)(C)O`, the Potency result was “inactive”.

In the case of `C=CC1(C)CC=C2C(CCC3C(C)(C(=O)O)CCCC23C)C1` (configuration not stated), the Potency result is “inactive”.

As for `CC(C)c1ccc2c(c1)C(=O)CC1C(C)(C(=O)O)CCCC21C` (configuration not stated), the Potency result is “inactive”.

For the compound `CC(C)CC(=O)O[C@@H]1O[C@H](CO)[C@@H](O[C@H]2O[C@H](C)[C@@H](N[C@H]3C=C(CO)[C@@H](O[C@H]4O[C@H](CO)[C@@H](O[C@H]5O[C@H](CO)[C@@H](O[C@H]6O[C@H](CO)[C@@H](O)[C@H](O)[C@H]6O)[C@H](O)[C@H]5O)[C@H](O)[C@H]4O)[C@H](O)[C@H]3O)[C@H](O)[C@H]2O)[C@H](O)[C@H]1O`, the activity change, negative = cytotoxicity is 4.33% [at 11.6 µM].
